Consider 20 compounds from PubChem BioAssay.

Unmarked numbers belong to inactive results. For some of these results: Potency and affinity values are given separately. Calls of active or inactive are those of the source. Unless noted, no rule for the calls is given here.

Experiment [1] in a line: antimalarial activity against Dd2 strain (AID 2302;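 active = growth inhibition above 50% at the single 2 µM test dose, taken to imply half-maximal potency below 2 µM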;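 also: 0% = DMSO untreated growth and 100% = chloroquine plus artemisinin killed control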). Conditions: P. falciparum Dd2 in RBCs, LDH growth readout, 72 h; at 2 µM; stronger effect = higher value.
The nature of experiment [2]: HepG2 cytotoxicity, primary screen, cytotoxicity control for P. falciparum antimalarial project, cell-based, ATP luminescence (AID 2303;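 active = inhibition above 50%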;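 also: 0% = DMSO wells and 100% = digitonin-killed cells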). Conditions: HepG2 viability, 24-48 h, at 10 µM, stronger effect = higher value.
Experiment [3] concerns the target L-lactate dehydrogenase (Plasmodium falciparum (isolate CDC / Honduras)) (UniProt Q27743). Kind of experiment: PfLDH activity inhibition – cell lysate, 3D7 strain, counter-screen for P. falciparum growth inhibition project (AID 2304).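 Also: 0% = vehicle and 100% = reference inhibitor.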 Conditions: P. falciparum 3D7 crude extract, LDH APAD/NBT absorbance; at 2 µM; stronger effect = higher value. Background: A counterscreen serves to expose hits that act by an unwanted route or on another target.

Experiment [4] in a line: inhibition of 3D7 malaria parasite growth – strain 3D7 (AID 2306).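 Also: 0% = DMSO wells and 100% = chloroquine plus artemisinin control wells.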 Conditions: P. falciparum 3D7 erythrocytic growth, LDH absorbance, 72 h; at 2 µM; stronger effect = higher value.
The target of experiment [5] is Calcium-dependent protein kinase 1 (Plasmodium falciparum (isolate 3D7)) (UniProt P62344). Kind of experiment: PfCDPK1 kinase inhibitors, biochemical, TCAMS library (AID 1159585; cut-off not given, nearly all actives have IC50 up to about 0.98 µM;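 also: inhibitors leave more ATP so luminescence rises with inhibition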). Conditions: recombinant PfCDPK1, Kinase-Glo ATP depletion luminescence.
For experiment [6], the target named is Plasmodium falciparum protein kinase 6 (PK6, PF3D7_1337100) (UniProt Q8IDW1). Kind of experiment: PfPK6 kinase inhibitors, biochemical, TCAMS library (AID 1159586). Conditions: recombinant PfPK6, Kinase-Glo ATP depletion luminescence.
Experiment [7] addresses Protein kinase 7 (PK7), Plasmodium falciparum 3D7 (PF3D7_0213400) (UniProt Q7YTF7). Kind of experiment: inhibition of Plasmodium PK7 catalytic activity – biochemical, TCAMS antimalarial set, Kinase-Glo luminescence (AID 1159587). Conditions: recombinant PfPK7, Kinase-Glo ATP depletion luminescence. For orientation: Kinase-Glo reads ATP consumption through a luciferase reaction.

Experiment [8] has as its target Calcium-dependent protein kinase 4 (Plasmodium falciparum (isolate 3D7)) (UniProt Q8IBS5). Put plainly: PfCDPK4 kinase inhibitors, biochemical, TCAMS library (AID 1159588; cut-off not given, nearly all actives have IC50 up to about 0.91 µM). Conditions: recombinant PfCDPK4, Kinase-Glo ATP depletion luminescence.

Sequence of Protein kinase 7 (PK7), Plasmodium falciparum 3D7 (PF3D7_0213400) (Q7YTF7 1-343): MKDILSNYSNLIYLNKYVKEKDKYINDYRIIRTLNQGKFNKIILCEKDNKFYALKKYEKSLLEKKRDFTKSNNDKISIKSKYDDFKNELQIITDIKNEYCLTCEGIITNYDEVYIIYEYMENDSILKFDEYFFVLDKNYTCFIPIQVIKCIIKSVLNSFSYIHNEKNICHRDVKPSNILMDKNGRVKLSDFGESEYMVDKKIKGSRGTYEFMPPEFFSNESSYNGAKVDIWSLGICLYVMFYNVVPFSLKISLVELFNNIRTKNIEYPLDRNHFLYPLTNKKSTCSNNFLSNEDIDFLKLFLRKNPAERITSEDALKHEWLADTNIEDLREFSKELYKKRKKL
Sequence of Plasmodium falciparum protein kinase 6 (PK6, PF3D7_1337100) (Q8IDW1 1-305): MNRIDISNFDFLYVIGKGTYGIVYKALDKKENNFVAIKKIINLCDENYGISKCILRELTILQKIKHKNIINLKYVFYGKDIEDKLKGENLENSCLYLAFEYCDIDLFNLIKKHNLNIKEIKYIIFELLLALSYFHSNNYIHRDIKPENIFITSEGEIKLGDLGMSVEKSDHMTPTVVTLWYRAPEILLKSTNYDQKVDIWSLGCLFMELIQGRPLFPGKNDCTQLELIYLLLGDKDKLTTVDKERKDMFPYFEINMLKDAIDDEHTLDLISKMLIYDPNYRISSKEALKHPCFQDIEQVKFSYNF
Sequence of Calcium-dependent protein kinase 1 (Plasmodium falciparum (isolate 3D7)) (P62344 whole entry, looked up): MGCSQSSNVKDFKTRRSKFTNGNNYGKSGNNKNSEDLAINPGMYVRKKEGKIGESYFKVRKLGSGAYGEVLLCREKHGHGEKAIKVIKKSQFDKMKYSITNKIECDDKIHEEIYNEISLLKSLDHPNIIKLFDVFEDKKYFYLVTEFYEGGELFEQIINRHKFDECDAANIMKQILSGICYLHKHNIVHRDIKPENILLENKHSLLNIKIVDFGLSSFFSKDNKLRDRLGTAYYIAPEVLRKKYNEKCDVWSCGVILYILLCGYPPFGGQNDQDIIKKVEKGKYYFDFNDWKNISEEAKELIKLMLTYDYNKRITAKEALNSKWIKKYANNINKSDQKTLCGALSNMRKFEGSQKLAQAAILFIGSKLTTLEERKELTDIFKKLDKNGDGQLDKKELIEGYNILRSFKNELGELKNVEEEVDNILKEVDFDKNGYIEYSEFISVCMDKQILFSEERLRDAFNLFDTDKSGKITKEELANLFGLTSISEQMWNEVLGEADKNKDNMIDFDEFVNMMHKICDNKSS
Sequence of L-lactate dehydrogenase (Plasmodium falciparum (isolate CDC / Honduras)) (Q27743 whole entry, looked up): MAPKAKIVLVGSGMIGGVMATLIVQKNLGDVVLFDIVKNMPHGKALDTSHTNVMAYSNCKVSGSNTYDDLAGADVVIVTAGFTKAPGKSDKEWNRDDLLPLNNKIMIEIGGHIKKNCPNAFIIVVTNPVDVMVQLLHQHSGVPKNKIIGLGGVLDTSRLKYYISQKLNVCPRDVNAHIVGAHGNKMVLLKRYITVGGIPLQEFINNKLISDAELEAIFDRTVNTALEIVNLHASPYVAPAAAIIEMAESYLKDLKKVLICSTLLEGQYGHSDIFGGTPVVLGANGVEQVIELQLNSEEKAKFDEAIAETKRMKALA
Sequence of Calcium-dependent protein kinase 4 (Plasmodium falciparum (isolate 3D7)) (Q8IBS5 whole entry, looked up): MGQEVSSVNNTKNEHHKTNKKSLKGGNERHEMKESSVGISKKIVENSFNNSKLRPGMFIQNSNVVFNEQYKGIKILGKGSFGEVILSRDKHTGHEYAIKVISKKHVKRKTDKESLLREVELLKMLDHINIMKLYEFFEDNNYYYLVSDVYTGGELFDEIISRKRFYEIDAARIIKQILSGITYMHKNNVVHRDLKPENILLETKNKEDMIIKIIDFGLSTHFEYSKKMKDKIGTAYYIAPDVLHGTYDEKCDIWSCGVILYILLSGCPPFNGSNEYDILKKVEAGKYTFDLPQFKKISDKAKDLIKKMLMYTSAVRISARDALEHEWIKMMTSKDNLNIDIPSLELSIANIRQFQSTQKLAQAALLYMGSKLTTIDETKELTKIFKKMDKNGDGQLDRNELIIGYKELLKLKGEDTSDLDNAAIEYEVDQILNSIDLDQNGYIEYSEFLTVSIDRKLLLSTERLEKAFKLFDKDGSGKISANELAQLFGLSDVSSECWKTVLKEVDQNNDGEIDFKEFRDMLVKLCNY

Broadly, the inhibition is the change of the read-out against control, counted positive when it falls. With `CCNc1cc(C(=O)N[C@@H](Cc2ccoc2)[C@H](O)CNC(C)CCCC(C)C)cc(N2CCCCS2(=O)=O)c1` (stereo not given in full), the growth inhibition was 68% (active) in experiment [1] and 99% (active) in experiment [4]. Moreover, the inhibition is -2% in experiment [2] and 0% in experiment [3]. Also, the outcome in experiment [5], in experiment [6], in experiment [7] and in experiment [8] was inactive.
Regarding `NC(N)=NN=CC(=O)Nc1ccc(Cl)cc1`, the growth inhibition in experiment [1] is 2%; in experiment [4] it was 101% (active). The inhibition is 5% in experiment [2] and -1% in experiment [3]. Moreover, the result in experiment [5], in experiment [6], in experiment [7] and in experiment [8] was inactive.
Consider `CC(C)(C)c1ccc(CN2CCC(NC(=O)c3ccc(-c4cccc(Cl)c4)s3)CC2)cc1`, for which the growth inhibition in experiment [1] is 47%; in experiment [4], 99% (active). Also, the inhibition in experiment [2] is 36%; in experiment [3], 5%. Moreover, the outcome in experiment [5], in experiment [6], in experiment [7] and in experiment [8] was inactive.
On to `CC(Nc1ccc2c(c1)CCC2)C(=O)Nc1cc(C(F)(F)F)ccc1N1CCOCC1` (stereo not given), for which the growth inhibition in experiment [1] and in experiment [4] was 100% (active) in each case. The inhibition is -3% in experiment [2] and -1% in experiment [3]. Also, the result in experiment [5], in experiment [6], in experiment [7] and in experiment [8] was inactive.
As to `CNC(=O)C(NC(=O)c1ccccc1C(=O)OC)c1ccccc1` (stereo not given), the results for the growth inhibition in experiment [1] and in experiment [4] were 2% and 96% (active), respectively. The inhibition is 4% in experiment [2] and 3% in experiment [3]. The result in experiment [5], in experiment [6], in experiment [7] and in experiment [8] was inactive.
As to `c1ccc(-n2ncc(CNCc3ccc(-c4cccc(-c5nc6ccccc6[nH]5)c4)cc3)n2)cc1`, the growth inhibition in experiment [1] is 9%; in experiment [4], 94% (active). Besides, the inhibition in experiment [2] was 21%; in experiment [3], 3%. Also, the result in experiment [5], in experiment [6], in experiment [7] and in experiment [8] was inactive.
Take `Cn1cncc1C(=O)Nc1cccc(-c2ccc(-c3nc4ccccc4[nH]3)cc2)c1`: the figures for the growth inhibition in experiment [1] and in experiment [4] were 11% and 99% (active), respectively. The inhibition in experiment [2] is -5%; in experiment [3] it was 1%. Also, the outcome in experiment [5], in experiment [6], in experiment [7] and in experiment [8] was inactive.
On to `Fc1ccc(C(OCC2CCCN(Cc3cccc4cccnc34)C2)c2ccc(F)cc2)cc1` (stereo not given), for which the growth inhibition in experiment [1] is 97% (active); in experiment [4], 98% (active). Moreover, the inhibition is 21% in experiment [2] and 3% in experiment [3]. Also, the outcome in experiment [5], in experiment [6], in experiment [7] and in experiment [8] was inactive.
`COc1ccc(NC(=O)[C@H](CC(C)C)Nc2cc(C)nc(NCCc3ccccc3)n2)cc1`: the growth inhibition is 74% (active) in experiment [1] and 101% (active) in experiment [4]. Further, the inhibition in experiment [2] is 13%; in experiment [3] it was -2%. In addition, the outcome in experiment [5], in experiment [6], in experiment [7] and in experiment [8] was inactive.
On to `COc1ccc2nccc([C@@H](O)CN3CCC(NCc4ccc(OC)c(NC=O)c4)CC3)c2c1`, for which the growth inhibition in experiment [1] was -1%; in experiment [4] it was 97% (active). The inhibition in experiment [2] is 0%; in experiment [3], 3%. For the same compound, the outcome in experiment [5], in experiment [6], in experiment [7] and in experiment [8] was inactive.
As for `CCOc1cc(-c2nnc3[nH]c(=O)n(C)c(=O)c3n2)ccc1OC(C)C`, the growth inhibition in experiment [1] is 86% (active); in experiment [4], 97% (active). The inhibition is 15% in experiment [2] and 1% in experiment [3]. Further, the result in experiment [5], in experiment [6], in experiment [7] and in experiment [8] was inactive.
For `COc1ccc(C2CC(c3cccs3)=NN2C(=O)COc2cccc3c2CCCC3O)cc1OC` (stereo not given), the figures for the growth inhibition in experiment [1] and in experiment [4] were 62% (active) and 93% (active), respectively. Besides, the inhibition in experiment [2] was 5%; in experiment [3], 3%. In addition, the outcome in experiment [5], in experiment [6], in experiment [7] and in experiment [8] was inactive.
As for `CN(C)CCOc1ccc(-c2cc(-c3ccncc3)c(-c3ccc(Cl)c(O)c3)[nH]2)cc1`, the growth inhibition in experiment [1] was 100% (active); in experiment [4], 98% (active). Further, the inhibition is 25% in experiment [2] and -2% in experiment [3]. Also, the result in experiment [5], in experiment [6], in experiment [7] and in experiment [8] was inactive.
As for `O=C(/C=C/c1cccc(OC(F)(F)F)c1)NCCCCCN1CCC(c2c[nH]c3ccccc23)CC1`, the growth inhibition in experiment [1] was 13%; in experiment [4], 93% (active). The inhibition in experiment [2] is 27%; in experiment [3], -6%. In addition, the outcome in experiment [5], in experiment [6], in experiment [7] and in experiment [8] was inactive.
As for `CCCc1cc(OC)c(C[C@H]2c3cc(O)c(Cl)cc3CCN2C)cc1OC`, the growth inhibition is 98% (active) in experiment [1] and 97% (active) in experiment [4]. In addition, the inhibition was -3% in experiment [2] and -6% in experiment [3]. Moreover, the result in experiment [5], in experiment [6], in experiment [7] and in experiment [8] was inactive.
As to `O=C(c1cc(C(=O)Nc2ccc(F)cc2)c(=O)n(-c2ccc(F)cc2)c1)c1cc(Cl)ccc1O`, the growth inhibition in experiment [1] is 98% (active); in experiment [4], 101% (active). For the same compound, the inhibition in experiment [2] is 13%; in experiment [3] it was -4%. In addition, the outcome in experiment [5], in experiment [6], in experiment [7] and in experiment [8] was inactive.
For the compound `CCCCCCCCCc1c(C)[nH]c2ccccc2c1=O`, the growth inhibition in experiment [1] was 96% (active); in experiment [4], 97% (active). In addition, the results for the inhibition in experiment [2] and in experiment [3] were -16% and 7%, respectively. Further, the outcome in experiment [5], in experiment [6], in experiment [7] and in experiment [8] was inactive.
Take `COc1ccc(Cn2c(N3CCN(S(=O)(=O)c4ccc(OC)cc4)CC3)nc3c2c(=O)n(CC2CC2)c(=O)n3CC2CC2)cc1`: the growth inhibition in experiment [1] was 39%; in experiment [4], 92% (active). Besides, the inhibition is -12% in experiment [2] and -3% in experiment [3]. Further, the outcome in experiment [5], in experiment [6], in experiment [7] and in experiment [8] was inactive.
Turning to `COc1cccc(Nc2nc(N)c3ccccc3n2)c1`, the growth inhibition was 47% in experiment [1] and 88% (active) in experiment [4]. In addition, the inhibition in experiment [2] is 18%; in experiment [3], -2%. In addition, the outcome in experiment [5], in experiment [6], in experiment [7] and in experiment [8] was inactive.
In the case of `CC(C)CCNC(=O)C1Cc2c([nH]c3cc(Br)ccc23)C2(CCN(CCc3ccccc3)CC2)N1` (stereo not given), the growth inhibition is 48% in experiment [1] and 97% (active) in experiment [4]. Also, the inhibition is 14% in experiment [2] and -1% in experiment [3]. Besides, the outcome in experiment [5], in experiment [6], in experiment [7] and in experiment [8] was inactive.
